Experimental findings from PubChem BioAssay (NCI) are described below.

Common to all, as to test: NCI-60 one-dose screen, 48 h (100 = growth as untreated, 0 = no growth, -100 = all killed)
Holding throughout (details): 10 µM

Test [1] has as its system NCI-H23 lung.
Test [2] relates to NCI-H226 lung.
In test [3] the test system is NCI-H322M lung.
The test system of test [4] is HOP-62 NSCLC.
For test [5], the system named is NCI-H460 lung.
Test [6] relates to HOP-92 NSCLC.
The subject of test [7] is NCI-H522 lung.
Test [8] deals with A549/ATCC NSCLC.
For test [9], the system named is 786-0 renal.
Test [10] has as its system COLO 205 colon.

Compounds without any hit were thinned out: in the full panel of roughly 83,000, 20% have a hit.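 48-hour exposure, single concentration, 96-well plates; percent growth endpoint where 0 means no net growth. Active: below 10.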 Unmarked numbers belong to inactive results. Calls of active or inactive are those of the source.

Take `O=C(O)c1cc(C(F)(F)F)cc(C(F)(F)F)c1`: the growth in test [1] was 101%; in test [2] it was 111%; in test [3], 102%; in [4], 103%; in test [5], 107%; in test [6], 121%. Besides, the growth in test [7] is 102%; in test [8], 101%; in test [9], 93.7%; in test [10] it was 113%.
Take `COc1cc(OC)cc(N2CCN(C(=O)Nc3nc4cc(F)ccc4nc3OC)CC2)c1`: the growth in [1] was 20.4%; in [2], 43.3%; in [3] it was 29.3%; in test [4], 34.7%; in test [5], 5% (active); in test [6], 39.8%. For the same compound, the growth was -3.96% (active) in [7], 19.8% in [8], 15% in test [9] and -65.4% (active) in test [10].
As to `COc1cc(-c2nc3ccc(C)cc3[nH]2)ccc1OCC(=O)N=Nc1c(O)[nH]c2ccccc12`, the growth in [1] is -17.5% (active); in test [2], 112%; in test [3], -33.9% (active); in test [4], -49.4% (active); in test [5], -70.5% (active); in [6], -12.7% (active). Also, the growth was -63.5% (active) in [7], 8.54% (active) in test [8], -93.5% (active) in test [9] and -37.8% (active) in test [10].
As to `O=c1oc2c3ccc4cnccc4c3[nH]c2c2ccccc12`, the growth is 65% in test [1]; 77.1% in test [2]; 78.6% in test [3]; 70.8% in [4]; 5.33% (active) in [5]; 49.2% in [6]. Further, the growth is -11.5% (active) in test [7], 0.199% (active) in test [8], 12.2% in test [9] and -57.2% (active) in [10].
As to `CCc1ccc(-c2nnc(COc3ccc(-c4nc5ccc(C)cc5[nH]4)cc3OC)o2)cc1`, the growth is 57.2% in test [1]; 48.6% in test [2]; 87.2% in test [3]; 32.6% in test [4]; 63.5% in [5]; 74.1% in [6]. For the same compound, the growth in test [7] was 71.3%; in [8], 61.6%; in test [9] it was 21%; in test [10], 84.7%.
With `N#Cc1ccc(-n2cnc(NC(=O)[C@H]3CCN(C#N)C3)c2)cc1`, the growth in [1] is 19.8%; in test [2] it was 26.4%; in test [3], 43.5%; in [4], 23%; in test [5], 15.3%; in test [6] it was 42%. Moreover, the growth is -37.8% (active) in test [7], 23.8% in [8], 23.7% in test [9] and -55.3% (active) in [10].
Consider `COc1ccc(-c2nc(-c3ccccc3)c(-c3ccccc3)[nH]2)cc1OC1CCCC1`, for which the growth in test [1] is 73.1%; in test [2], 88.9%; in [3] it was 66%; in test [4], 113%; in [5], 61.4%; in test [6] it was 12.6%. The growth in test [7] is 36.1%; in test [8], 61.8%; in test [9], 78.6%; in [10], 86.3%.
As for `Nc1nsc(C(=O)c2ccc(O)cc2)n1`, the growth was 98.6% in test [1]; 104% in test [2]; 105% in [3]; 76.4% in [4]; 110% in test [5]; 88% in test [6]. In addition, the growth is 91.8% in [7], 83.7% in test [8], 117% in [9] and 106% in test [10].
Take `COc1ccc(NC(=O)c2sc3nc4c(cc3c2N)C(O)CCC4)cc1` (stereo not given): the growth in [1] is 98.5%; in test [2] it was 101%; in test [3], 30.6%; in test [4], 117%; in test [5], 48.3%; in test [6] it was 85.2%. The growth in [7] was 99.8%; in test [8], 70%; in test [9], 94.8%; in test [10] it was 110%.
As for `CCOC(=O)C(=O)Cc1cccnn1`, the growth is 101% in test [1]; 95.2% in test [2]; 109% in [3]; 103% in test [4]; 116% in [5]; 86.1% in [6]. Also, the growth in test [7] is 97.2%; in test [8] it was 97.5%; in [9] it was 96.4%; in test [10], 102%.
On to `O=C(OCC1OC(n2cc(C(F)(F)F)c(=O)[nH]c2=O)CC1OC(=O)c1ccc([N+](=O)[O-])cc1)c1ccc([N+](=O)[O-])cc1` (stereo not given), for which the growth in [1] is 90.9%; in [2] it was 72.5%; in test [3] it was 91.2%; in test [4], 75.9%; in test [5], 31.2%; in test [6] it was 69.9%. The growth in test [7] is 76.6%; in test [8], 69.6%; in test [9], 18.9%; in test [10], 87.8%.
Take `CCCCCC(=O)N1c2ccccc2NC2=C(C(=O)CC(c3ccc(OC)c(OC)c3)C2)C1c1ccc(C(F)(F)F)cc1` (stereo not given): the growth in [1] was 51.5%; in [2] it was 64.8%; in test [3], 70.6%; in [4], 54.8%; in test [5] it was 76.9%; in test [6], 66.4%. Moreover, the growth is 37.5% in test [7], 58.5% in test [8], 65.8% in [9] and 69.2% in [10].
Consider `CCc1c(C(=O)NCc2c(O)ccc3cccc(O)c23)[nH]c(C)c1C(C)=O`, for which the growth is 23.4% in test [1]; 52.7% in [2]; 69.5% in test [3]; 59% in test [4]; 43.4% in test [5]; 32.8% in test [6]. Further, the growth in test [7] was 11.4%; in test [8], 27.3%; in [9], 60.9%; in [10], 69.5%.
With `C[n+]1c(/C=C/c2c[nH]c3ccccc23)ccc2ccccc21`, the growth in test [1] is 71.5%; in [2], 62.3%; in test [3] it was 69.8%; in test [4], 75.4%; in test [5], 34.5%; in test [6] it was 37.9%. The growth in test [7] was 53.4%; in test [8], 46.6%; in test [9], 82.9%; in test [10] it was 45.8%.
Turning to `Cn1cnc([N+](=O)[O-])c1Sc1nnc(-c2ccccc2)c(-c2ccccc2)n1`, the growth is 79.5% in test [1]; 77.1% in test [2]; 102% in [3]; 97.3% in test [4]; 113% in [5]; 71.1% in test [6]. Also, the growth was 85.4% in [7], 114% in [8], 85.4% in test [9] and 90.2% in [10].
As for `CCc1nn2c(-c3ccccc3)c(-c3cc(OC)c(OC)c(OC)c3)nc2s1`, the growth in test [1] is 98.3%; in test [2], 84.6%; in [3], 82.4%; in [4] it was 98.7%; in test [5], 88.3%; in test [6], 49.8%. The growth is 70.9% in [7], 92.1% in test [8], 76.5% in [9] and 84.9% in test [10].
For the compound `Nc1c(C(=O)NC2CCCCC2)sc2nc3c(cc12)C(=O)CCC3`, the growth in test [1] was 98.7%; in test [2], 95.4%; in [3] it was 105%; in test [4] it was 120%; in test [5], 103%; in test [6], 82.9%. The growth is 98.6% in [7], 84.5% in test [8], 99.5% in [9] and 116% in [10].
Consider `CCN(CC)CCCOC(=O)Nc1ccccc1Cl`, for which the growth is 108% in test [1]; 108% in [2]; 129% in test [3]; 112% in test [4]; 115% in test [5]; 94.9% in [6]. The growth in [7] is 102%; in test [8] it was 107%; in test [9], 98.9%; in [10], 118%.
In the case of `CC(=O)O[C@H]1CC[C@@]2(C)[C@@H](CC[C@@H]3[C@@H]2CC[C@]2(C)C=C(C=O)C[C@@H]32)C1`, the growth in test [1] was 73.6%; in test [2], 119%; in [3] it was 90.9%; in test [4] it was 33.3%; in test [5], 103%; in test [6] it was 76.2%. Also, the growth in test [7] was 93.1%; in [8], 95.3%; in test [9], 102%; in test [10], 95.4%.
Regarding `c1ccc(C2CCCCC2)c(OCCCCCN2CCNCC2)c1`, the growth in test [1] was 71.2%; in [2], 84.7%; in test [3] it was 72.6%; in [4], 78.9%; in test [5], 4.61% (active); in test [6], 29.4%. Moreover, the growth is 60.8% in test [7], 53% in test [8], 60.1% in test [9] and -74.6% (active) in test [10].
As to `COC(=O)c1c(C)nc(Nc2nc3ccccc3s2)nc1-c1ccc(Cl)cc1Cl`, the growth in test [1] was 103%; in test [2], 102%; in test [3], 106%; in test [4], 97%; in test [5], 106%; in [6], 107%. For the same compound, the growth in test [7] is 96.1%; in test [8] it was 107%; in [9], 104%; in test [10], 110%.
`Cc1c(C(=O)N[C@H](CO)Cc2ccccc2)[nH]c2ccc(Cl)cc2c1=O`: the growth is 101% in test [1]; 120% in test [2]; 108% in [3]; 100% in [4]; 106% in [5]; 94.7% in test [6]. Further, the growth is 83.8% in [7], 87.1% in [8], 96.4% in [9] and 104% in test [10].
For the compound `Oc1ccc(/C=N\Nc2ccccn2)c(O)c1`, the growth was 1.98% (active) in [1]; 41.7% in test [2]; -5.61% (active) in [3]; 2.96% (active) in test [4]; 3.15% (active) in test [5]; 38.1% in test [6]. The growth in [7] is 23.7%; in [8], 26.6%; in [9], -13.2% (active); in test [10] it was 69.1%.
As for `O=C1/C(=C/c2cccs2)CCC/C1=C\c1cccs1`, the growth was 81.5% in test [1]; 80.9% in [2]; 85.3% in [3]; 96.7% in test [4]; 92.1% in [5]; 66% in [6]. Also, the growth was 76.7% in test [7], 88.4% in [8], 108% in [9] and 117% in test [10].
With `COc1ccc2c(c1)/C(=C/c1cc(OC)c(OC)c(OC)c1)C(=O)N2C`, the growth in test [1] is 34.2%; in test [2], 19.3%; in test [3], 39.5%; in test [4], 57.5%; in [5] it was -6.11% (active); in test [6], -7.03% (active). In addition, the growth in [7] was -15.1% (active); in [8] it was 14.5%; in [9], 29.4%; in [10], -36.8% (active).
As to `Cc1[nH]nc2c(=S)[nH]c(=O)[nH]c12`, the growth in test [1] is 103%; in test [2], 94.3%; in [3] it was 103%; in [4], 105%; in [5], 105%; in [6], 87.9%. For the same compound, the growth in test [7] is 98.7%; in test [8], 100%; in test [9], 97.3%; in [10], 109%.
For the compound `COC(=O)c1ccc(Cn2ccc(=O)[nH]c2=O)cc1`, the growth in test [1] is 105%; in test [2], 103%; in test [3], 116%; in test [4], 106%; in [5], 114%; in test [6], 99.3%. Besides, the growth was 93.2% in test [7], 105% in [8], 80.5% in [9] and 113% in test [10].
Take `COc1cc(OC)cc(-c2n/c(=C\c3c(O)[nH]c4ccc(OC)cc34)cc3c2=Nc2ccccc2-3)c1`: the growth was 65.8% in [1]; 92.4% in [2]; 102% in test [3]; 99.1% in [4]; 12.8% in [5]; 68.6% in test [6]. The growth was 108% in [7], 52.1% in test [8], 75.9% in test [9] and 86.5% in [10].
